The campaign covered roughly 310,000 compounds. About 14,000 (4.5%) showed an effect of 50% or more. Effects have a minus sign here. This is one part of a sample in which strong results are shown more often than they occur.
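Further: peak tail current of the secondary pulse compared with the same well before compound.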

The experiment deals with human ether-à-go-go-related gene (hERG) potassium channel (human, UniProt Q12809). Nature of the experiment: primary screen, population patch clamp on CHO cells stably expressing hERG; higher = less effect of the substance.
human ether-à-go-go-related gene (hERG) potassium channel, sequence (Q12809 whole entry, looked up): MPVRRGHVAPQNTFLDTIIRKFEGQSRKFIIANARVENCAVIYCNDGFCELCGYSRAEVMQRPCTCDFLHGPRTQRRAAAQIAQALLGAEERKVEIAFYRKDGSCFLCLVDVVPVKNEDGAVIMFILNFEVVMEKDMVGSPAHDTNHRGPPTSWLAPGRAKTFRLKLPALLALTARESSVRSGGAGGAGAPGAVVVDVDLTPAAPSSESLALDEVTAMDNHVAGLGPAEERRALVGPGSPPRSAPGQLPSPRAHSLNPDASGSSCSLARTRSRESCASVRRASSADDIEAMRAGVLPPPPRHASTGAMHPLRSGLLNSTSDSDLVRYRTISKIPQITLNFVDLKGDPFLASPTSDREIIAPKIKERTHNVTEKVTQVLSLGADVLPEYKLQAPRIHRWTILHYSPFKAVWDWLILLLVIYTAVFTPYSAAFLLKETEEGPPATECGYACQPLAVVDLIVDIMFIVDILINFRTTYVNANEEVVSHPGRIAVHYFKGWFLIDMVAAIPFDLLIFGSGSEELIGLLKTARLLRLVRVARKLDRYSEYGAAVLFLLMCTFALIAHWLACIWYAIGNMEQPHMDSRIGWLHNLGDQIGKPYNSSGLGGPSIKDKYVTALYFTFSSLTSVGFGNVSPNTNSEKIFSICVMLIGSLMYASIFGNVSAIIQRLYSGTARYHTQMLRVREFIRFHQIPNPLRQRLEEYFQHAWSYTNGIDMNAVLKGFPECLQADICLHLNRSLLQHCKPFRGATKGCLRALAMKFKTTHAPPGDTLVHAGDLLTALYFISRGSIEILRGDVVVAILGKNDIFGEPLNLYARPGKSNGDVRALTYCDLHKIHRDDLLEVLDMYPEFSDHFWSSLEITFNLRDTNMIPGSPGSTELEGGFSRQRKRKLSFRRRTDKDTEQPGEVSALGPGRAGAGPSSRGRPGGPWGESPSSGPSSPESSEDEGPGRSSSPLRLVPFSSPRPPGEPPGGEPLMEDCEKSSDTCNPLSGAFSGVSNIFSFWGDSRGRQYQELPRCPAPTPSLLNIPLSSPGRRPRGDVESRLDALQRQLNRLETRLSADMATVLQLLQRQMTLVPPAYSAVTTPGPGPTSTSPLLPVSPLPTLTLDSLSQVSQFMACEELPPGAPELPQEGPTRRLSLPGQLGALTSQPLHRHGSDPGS
On to `CCOC(=O)C1(Cc2ccc(Cl)cc2)CCN(C(=O)c2cc(C)nc(C)n2)CC1`, for which the “hERG current change (%, negative = inhibition) at 10uM” value was -38.1%.

With `COc1ccc(S(=O)(=O)Cc2ccc(C(=O)N3CCOCC3)o2)cc1`, the “hERG current change (%, negative = inhibition) at 10uM” value is listed as 1.23%. To `CCC(=O)c1ccc(OCC(O)CN2CCc3ccccc3C2)cc1.Cl` (stereo not drawn) belongs -63.7%; to `COc1cc(NC(=O)CCCNC(=O)Cn2cnc3sc4c(c3c2=O)CCCC4)cc(OC)c1OC`, 29.6%; to `O=C(NCCN1CCOCC1)c1ccc(Cl)c(S(=O)(=O)N2CCCCC2)c1`, -58.3%. To `CCn1c(COc2ccccc2)nnc1SCC(=O)C(C)(C)C` belongs -14.2%; to `CCCc1ccc2oc(C(=O)N(C)CCn3ccnc3C)c(C)c2c1`, -61.4%; to `N/C(Cc1ccc([N+](=O)[O-])cc1)=N\OC(=O)c1ccccc1F`, -35.6%. As for `COc1ccc(NC(=O)CSc2nc3ccccc3c(=O)n2CCC(=O)N2CCCCC2)cc1`, the figure is -69.2%; as for `Cc1cccc2[nH]c(CN(C)Cc3nc(CC4CC4)no3)nc12`, -11.8%; as for `Cc1cc(=O)[nH]c(SCC(=O)N(CCC#N)c2ccccc2)c1C#N`, 15.3%. Take `COc1ccc(C2CC(c3ccc(OC)cc3)n3nc(NC(=O)c4ccco4)nc3N2)cc1` (stereo not drawn): the “hERG current change (%, negative = inhibition) at 10uM” value is on record as -19.2%. On to `CCCCNS(=O)(=O)c1ccc2nc(-c3cccnc3)cc(C(=O)NCC(OC)OC)c2c1`, for which the “hERG current change (%, negative = inhibition) at 10uM” value came to -2.03%. To `O=C(CNC(=O)c1ccccc1)N/N=C/C=C/c1ccccc1` belongs -1.96%.

With `CSCC[C@H](NC(=O)OC(C)(C)C)C(=O)N/N=C/c1cc2ccc(C)cc2nc1Cl`, the “hERG current change (%, negative = inhibition) at 10uM” value was -7.13%. As for `Cc1ccc2c(c1)NC(=O)C(CC(=O)NCc1ccc(F)cc1)O2` (stereo not drawn), the figure is -9.72%. As for `CC1CCCC(C)N1CCCNC(=O)c1ccc2nc(N3CCOCC3)sc2c1` (stereo not drawn), the figure is -10.3%; as for `N=c1c(S(=O)(=O)c2ccc(Cl)cc2)cc2c(=O)n3ccccc3nc2n1Cc1cccnc1`, -35.5%. To `CCn1nnnc1-c1ccc(OC)c(S(=O)(=O)Nc2ccc(C)c(C)c2)c1` belongs -2.9%; to `N#Cc1nc(COc2ccc(F)cc2)oc1NCCCn1ccnc1`, -64.2%. `COc1ccc(OC)c(NC(=O)COC(=O)Cn2nnc(-c3ccccc3)n2)c1`: the “hERG current change (%, negative = inhibition) at 10uM” value is 2.66%. To `COCCn1c(SCC(=O)Nc2ccc(F)cc2F)nc2c([nH]c3ccccc32)c1=O` belongs 8.08%; to `COc1ccc(CNC(=O)c2coc(=O)c3ccccc23)cc1`, -27.3%. To `CCn1cc(C(=O)O)c(=O)c2cc(F)c(N3CCN(C(=S)NC(=O)c4cccc(F)c4)CC3)cc21` belongs 5.44%; to `COC(=O)c1ccccc1S(=O)(=O)N1CCC(C(=O)OCc2ccc([N+](=O)[O-])cc2)CC1`, -57.1%. As for `COc1cc(Br)c(-c2sc(Nc3ccccc3)n[n+]2-c2ccccc2)cc1OC.[Cl-]`, the figure is -68.7%. In the case of `O/N=C1\CCCc2c1nc(-c1ccccc1F)n2O`, the “hERG current change (%, negative = inhibition) at 10uM” value amounted to 26.1%. On to `CSCCC(NC(=O)c1ccc([N+](=O)[O-])cc1Cl)C(=O)OCC(=O)N1CCN(C(C)=O)CC1` (stereo not drawn), for which the “hERG current change (%, negative = inhibition) at 10uM” value worked out at 3.12%.

As for `CCN(CC)CCCNC(=O)c1cn(CC)c2ccc(S(=O)(=O)N(C)C3CCCCC3)cc2c1=O`, the “hERG current change (%, negative = inhibition) at 10uM” value is -75.7%. `CCOC(=O)C1=C(OCc2ccc(Cl)cc2)C2C=C(C)C=CC2N=C1` (stereo not drawn): the “hERG current change (%, negative = inhibition) at 10uM” value is listed as -69.1%. As for `Cc1cc(C(=O)NCc2ccco2)sc1C`, the figure is 16.2%; as for `O=C(CSc1ccc(-c2ccco2)nn1)c1ccccc1`, -9.74%; as for `Cc1cccc2sc(N(CCCN(C)C)C(=O)CN3C(=O)c4ccccc4C3=O)nc12.Cl`, -11.2%. Take `NS(=O)(=O)c1ccc(CCNC(=O)CSc2nc3ccccc3c(=O)n2CCC(=O)N2CCCCC2)cc1`: the “hERG current change (%, negative = inhibition) at 10uM” value stood at 19.8%. To `CC(C)CN(C(=O)COC(=O)c1c2c(nc3ccccc13)CCC2)c1c(N)n(Cc2ccccc2)c(=O)[nH]c1=O` belongs 4.06%. In the case of `Cc1ccccc1NC(=O)C1CCCN(C(=O)NCc2ccccc2)C1` (stereo not drawn), the “hERG current change (%, negative = inhibition) at 10uM” value is on record as 1.82%. In the case of `CCOc1ccc(N2CC(C(=O)NCCc3ccccc3)CC2=O)cc1` (stereo not drawn), the “hERG current change (%, negative = inhibition) at 10uM” value is -29.6%. In the case of `CCOc1ccc(S(=O)(=O)N2CCN(C(=S)NCc3ccccc3)CC2)cc1`, the “hERG current change (%, negative = inhibition) at 10uM” value is listed as -18.2%.

Consider `CCOC(=O)c1c(-c2ccccc2)oc2ccc(O)c(CN3CCN(C)CC3)c12`, for which the “hERG current change (%, negative = inhibition) at 10uM” value came to -23.5%.

As to `CCN1C(=O)c2ccccc2S(=O)(=O)c2ccc(C(=O)NCC(OC)OC)cc21`, the “hERG current change (%, negative = inhibition) at 10uM” value stood at 6.16%. Regarding `O=C(NCCc1ccccc1)C1(S(=O)(=O)c2ccc(Cl)cc2)CC1`, the “hERG current change (%, negative = inhibition) at 10uM” value is listed as 6.29%.

As for `CNC(=O)CCc1[nH]c2ccccc2c1Sc1ccccc1`, the “hERG current change (%, negative = inhibition) at 10uM” value is given as 4.85%. With `CC(C)Nc1ccc(Nc2ccccc2)cc1`, the “hERG current change (%, negative = inhibition) at 10uM” value worked out at -0.32%.

Turning to `COc1cc(C(=O)N2CCN(c3ccc(C)cc3C)CC2)cc(OC)c1OC`, the “hERG current change (%, negative = inhibition) at 10uM” value is recorded as -19.7%. `CCOC(=O)C1(Cc2ccc(OC)cc2)CCN(C(=O)c2sc(C)nc2C)CC1`: the “hERG current change (%, negative = inhibition) at 10uM” value is given as 1.86%. As for `C/C=C(\C)C(=O)NCCN1C2=NC[C@@H](C)N2C[C@@H]1Cc1ccc(OC)cc1`, the figure is 0.0958%; as for `Cc1noc(C)c1COc1ccc(C(=O)Nc2ncccc2O)cc1`, 11.5%; as for `COc1cc(C)c(CN2CCC(Cc3ccccc3)CC2)cc1C`, -45.3%. As to `CCCn1nc(Oc2nc(NCC)nc(NC(C)C)n2)ccc1=O`, the “hERG current change (%, negative = inhibition) at 10uM” value is reported as 1.01%. As for `O=c1ccc(-c2nc3ccccc3n2Cc2ccc(Cl)cc2)c[nH]1`, the figure is -76%; as for `CCOP(=O)(c1ccccc1)c1nc(-c2ccc(F)cc2)oc1N1CCCCC1` (stereo not drawn), -56.6%; as for `O=C(Nc1ccc2c(c1)OCO2)Nc1ccc(Br)cn1`, 3.01%. On to `Cc1ccc(S(=O)(=O)NCC(c2ccccc2)N2CCN(CCC#N)CC2)cc1` (stereo not drawn), for which the “hERG current change (%, negative = inhibition) at 10uM” value is given as -21.5%.

Regarding `CCN(Cc1ccccc1)Cc1cccc([N+](=O)[O-])c1`, the “hERG current change (%, negative = inhibition) at 10uM” value was determined as -23.5%. To `C/C(=N\N1CCN(c2ccc(Cl)cc2)CC1)c1cccc([N+](=O)[O-])c1` belongs -12.4%. As for `CCOc1ccccc1CN1C(=O)NC2(CCCCCC2)C1=O`, the figure is 9.32%; as for `Cc1nonc1OCCNc1ccc([N+](=O)[O-])c2cccnc12`, -18%.

These data come from publication PMC4336329 (PLoS ONE, 2015).
